Data as given in PubChem BioAssay AID382 (SGCOxCompounds, 2006).
Active and inactive are the calls of the source. How the calls were made is not given here.

molecular target: Dual specificity protein kinase CLK1 (Homo sapiens) (UniProt P49759); assay: ligand-induced CLK1 melting temperature shift – biophysical, recombinant human kinase, DSF (AID 382); conditions: Recombinant CLK1, thermal shift (DSF), at 10 µM, protein 2 µM, buffer 10 mM HEPES, pH 7.5, NaCl 150 mM, hits give high values
Sequence (P49759 whole entry, looked up): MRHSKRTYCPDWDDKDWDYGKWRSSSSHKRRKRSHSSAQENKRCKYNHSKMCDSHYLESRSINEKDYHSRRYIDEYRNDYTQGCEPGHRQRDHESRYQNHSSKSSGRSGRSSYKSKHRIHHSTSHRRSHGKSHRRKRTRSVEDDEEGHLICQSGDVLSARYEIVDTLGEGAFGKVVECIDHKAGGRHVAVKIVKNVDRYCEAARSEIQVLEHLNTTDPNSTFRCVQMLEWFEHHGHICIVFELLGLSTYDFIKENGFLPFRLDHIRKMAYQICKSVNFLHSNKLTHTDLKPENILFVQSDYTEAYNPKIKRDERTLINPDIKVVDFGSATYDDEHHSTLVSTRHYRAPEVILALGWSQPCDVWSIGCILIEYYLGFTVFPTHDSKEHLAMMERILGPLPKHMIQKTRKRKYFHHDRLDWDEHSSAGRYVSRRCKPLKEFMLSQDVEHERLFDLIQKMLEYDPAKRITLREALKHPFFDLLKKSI

SMILES	Tm shift
Nc1ncc(-c2ccncc2)nc1NC1CCCCC1	3.7 Celsius (active)
Clc1cccc(Nc2ccn3ncc(-c4ccsc4)c3n2)c1	3.45 Celsius (active)
CC(C)c1ccc(Nc2ccn3ncc(-c4ccsc4)c3n2)cc1	4.63 Celsius (active)

same assay, conditions: Recombinant CLK1, thermal shift (DSF), at 10 µM, protein 2 µM, buffer 10 mM HEPES, pH 7.5, NaCl 150 mM, with 50 µM L-Arg/L-Glu (1:1), hits give high values

SMILES	Tm shift
COC(=O)c1ccc(-c2cnc3ccc(NC4CCOCC4)nn23)cc1	4.3 Celsius (active)
O=C1NC(=O)C(c2cn(CCCn3ccnc3)c3ccccc23)=C1Nc1ccccc1	5.8 Celsius (active)
COCCNc1ccc2ncc(-c3cccc(Cl)c3)n2n1	3.6 Celsius (active)
N#CCCc1ccc2c(c1)-c1[nH]c3ccc(-n4oo4)cc3c1CC(=O)N2	3.1 Celsius (active)
CC(=O)c1cccc(-c2cnc3ccc(N[C@H](CO)C(C)C)nn23)c1	6.7 Celsius (active)
CC(C)[C@@H](CO)Nc1ccc2ncc(-c3cccc(Cl)c3)n2n1	3.9 Celsius (active)
CC(=O)c1cccc(-c2cnc3ccc(NC4CCOCC4)nn23)c1	5.2 Celsius (active)
Nc1ccc(-c2cnc3ccc(NC4CCOCC4)nn23)cc1	4.8 Celsius (active)
CCN(CC)CCNC(=O)c1c(C)[nH]c(/C=C2\C(=O)Nc3ccc(Cl)cc32)c1C	6.6 Celsius (active)
Oc1cccc(-c2cnc3ccc(NC4CCOCC4)nn23)c1	5.1 Celsius (active)
CCC(CO)Nc1ccc2ncc(-c3ccc(OC)nc3)n2n1 (stereo not given)	4.5 Celsius (active)
CC(=O)Nc1cccc(-c2cnc3ccc(N[C@H](CO)C(C)C)nn23)c1	7.4 Celsius (active)
